Assay outcomes (PubChem BioAssay)
12-LOX inh = inhibitors of human 12S-lipoxygenase ALOX12 | hit rate 1.1% among 580,000 | purified 12hLO, xylenol orange hydroperoxide absorbance | P18054 | Potency, µM (top dose mostly 108 µM), inactives show at the top dose activity change, negative = inhibition, hits mostly inhibitors
Target sequence (P18054 whole entry, looked up): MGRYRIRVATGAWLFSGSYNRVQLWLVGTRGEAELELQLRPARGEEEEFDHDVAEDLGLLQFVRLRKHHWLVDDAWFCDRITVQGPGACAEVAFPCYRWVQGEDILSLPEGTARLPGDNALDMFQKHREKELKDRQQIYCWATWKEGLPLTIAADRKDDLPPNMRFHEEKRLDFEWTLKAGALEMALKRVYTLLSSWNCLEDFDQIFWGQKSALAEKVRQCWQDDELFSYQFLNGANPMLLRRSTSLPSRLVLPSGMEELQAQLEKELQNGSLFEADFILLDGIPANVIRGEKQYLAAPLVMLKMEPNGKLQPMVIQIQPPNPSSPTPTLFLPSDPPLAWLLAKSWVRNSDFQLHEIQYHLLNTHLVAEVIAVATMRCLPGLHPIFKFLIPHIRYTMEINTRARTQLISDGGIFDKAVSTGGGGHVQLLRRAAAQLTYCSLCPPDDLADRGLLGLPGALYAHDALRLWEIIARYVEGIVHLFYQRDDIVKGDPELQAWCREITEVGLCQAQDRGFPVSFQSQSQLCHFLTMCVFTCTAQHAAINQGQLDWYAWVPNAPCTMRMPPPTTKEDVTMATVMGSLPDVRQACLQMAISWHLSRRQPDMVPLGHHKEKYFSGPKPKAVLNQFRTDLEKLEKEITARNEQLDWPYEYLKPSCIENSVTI
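Purified human 12hLO (150 nM final) in 25 mM Hepes, 0.01% Triton X-100, pH 7.0 was preincubated 15 min at room temperature with compound. Then 40 uM arachidonic acid was added, 30 min. Hydroperoxide was read by Fe-XO absorbance ratio 573/405 nm.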
ELG1 DNA repair = blocks ELG1-dependent DNA repair in HEK293T cells; HEK293T ELG1-luciferase reporter, luminescence, 16 h; DNA damage induced by 5-fluorouridine; Potency, µM (series often up to 46.1 µM), for the others: at the highest dose activity change, negative = inhibition, actives largely listed as inhibitors; hit rate 2.3% among 330,000; AID 504467; note: nearly all actives have a fitted effect of over 55% in size
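Cells (2,000 per well) received 5-fluorouridine plus test compound or DMSO and were incubated 16 hr at 37 °C, 5% CO2. Luciferase activity was read by luminescence 30 min after ONE-Glo addition; signal suppression marked inhibition of damage-induced ELG1 function.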
TDP1 cell noCPT = qHTS for Inhibitors of human tyrosyl-DNA phosphodiesterase 1 (TDP1): qHTS in cells in absence of CPT. hit rate 15% among 420,000. Potency, µM (series often up to 46.2 µM), inactives show at the highest dose activity change, negative = growth inhibition, most hits filed as inhibitors. DT40 Tdp1-/- hTDP1 cells, no CPT, ATP luminescence, 48 h; note: nearly all actives have a fitted effect of over 55% in size
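Growth of hTDP1-complemented DT40 Tdp1-knockout cells is measured by ATP luminescence after at least 48 hr compound exposure at 37 °C, with DMSO substituting for the 20 nM CPT used in the parallel screen.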
Gal4-VP16 FLuc = counter-screen for ROR gamma inhibitors: Gal4-VP16 reporter; Drosophila S2 Gal4-VP16 UAS-luciferase, luminescence, 20 h; Potency, µM (doses to about 53.6 µM), inactives show top-dose activity, negative = inhibition, usual class: inhibitors; hit rate 3.5% among 310,000; AID 2546;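 note: Gal4-VP16 expression switched on by copper sulfate through the metallothionein promoter; nearly all actives have a fitted effect of over 50% in size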
RORgamma inh = ROR gamma (mouse) transcription inhibition | P51450 | Drosophila S2 Gal4-RORgamma UAS-luciferase reporter, 20 h | Potency, µM (top dose mostly 53.6 µM), inactives show at the highest dose activity change, negative = inhibition, actives largely listed as inhibitors | hit rate 5.4% among 310,000 | AID 2551; note: nearly all actives have a fitted effect of over 60% in size
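ROR gamma transcriptional activity was tracked as Gal4-UAS luciferase output in stably transfected Drosophila Schneider cells, with compound added 1 hr before 700 uM copper sulfate induction and a 20 hr ambient-temperature incubation.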
DT40 TDP1 CPT = DT40-hTDP1 cell growth loss with CPT; chicken DT40 Tdp1-/-;hTDP1 cells + 20 nM CPT, ATP luminescence, 48 h; Potency, µM (titrated, usually from 46.2 µM), without a hit: at the top dose activity change, negative = growth inhibition, actives largely listed as inhibitors; hit rate 12% among 420,000; AID 686979; note: nearly all actives have a fitted effect of over 55% in size
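Chicken DT40 Tdp1-/- cells stably complemented with human TDP1 were seeded at 400 cells/well in medium containing 20 nM camptothecin, exposed to pin-transferred compounds, and grown at 37 °C for at least 48 hr. Viability was read as ATP luminescence.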
* hit, by the source's call; ? = inconclusive; . = no result shown; [ ] = another dose, or the depositor's remark. Most compounds without a hit are left out; they make up all but 15% or so of the library. Calls come from the whole dose curve; as a rule, active = well fitted curve in the direction sought with a large enough effect; inconclusive = small, poorly fitted or top-dose-only effect, or another doubt; inactive = no such curve, though single readings can be large; an effect the other way counts as inactive or inconclusive. % is set by controls: 0 for no effect and ±100 for the full control effect; potency is the fitted concentration of half-maximal effect.

SMILES	12-LOX inh	ELG1 DNA repair	TDP1 cell noCPT	Gal4-VP16 FLuc	RORgamma inh	DT40 TDP1 CPT
Cc1ccc2nc(N3CCN(C4CCCCC4)CC3)c(-n3nc(C)cc3C)nc2c1	-1%	.	.	.	.	.
COc1ccc(CN2CCN(Cc3cccc(OC)c3OC)CC2)cc1	0.45µM*	.	.	.	.	.
CCC(=O)NCC1Cn2cccc2C(=O)N1Cc1ccccc1 (stereo not given)	14%	.	.	.	.	.
CC1Cc2ccccc2N1C(=O)CSc1nnc(-c2ccccc2Cl)o1 (stereo not given)	-29%	.	?	.	.	26µM*
CN1CCN(Cc2cccc(Oc3ccc(Cl)cc3)c2)CC1	?	?	?	19%	43%	29µM*
COc1ccccc1NS(=O)(=O)c1cccc(C(=O)NC2CCN(Cc3ccccc3)CC2)c1	.	-2%	23µM*	.	.	?
CCc1cccc(NS(=O)(=O)c2c(C)nc3sc(CC)nn3c2=O)c1	5%	-12%	21µM*	0%	?	?
Cc1ccc(NC(=O)C2CCN(c3ncnc4c3sc3ncccc34)CC2)cc1F	-71%	.	.	.	.	.
COc1ccc(-c2nc3ccc(C)cn3c2CC(C)(C)C)cc1OC	-30%	.	21µM*	.	.	18µM*
O=C(CNC(=O)c1ccco1)N/N=C/c1cc(Br)ccc1O	?	?	5.8µM*	11µM*	8.9µM*	2.9µM*
CCOC(=O)c1ccc(NC(=O)CSc2c(C(C)C)cnc3c2c(=O)n(C)c(=O)n3C)cc1	4%	.	-16%	.	.	-13%
CC(NC(=O)c1ccc(Cl)c(Cl)c1)C1CC2CCC1C2 (stereo not given)	-29%	.	.	.	.	.
CCCCc1ccc(NC(=S)NCC2CCCO2)cc1 (stereo not given)	?	-29%	?	?	2.8µM*	-25%
CC1(C)CNC(=O)c2sc(NC(=O)c3ccccc3)nc2C1	3%	?	-26%	-3%	?	?
O=C(CC1CCCCC1)N1CCC(c2noc(COc3ccc(F)cc3)n2)CC1	15%	.	.	.	.	.
Cc1ccc(Cl)cc1N1CCN(C2CCCCC2NS(=O)(=O)c2ccccc2)CC1 (stereo not given)	.	?	18µM*	-12%	-1%	16µM*
CC(C)C(NC(=O)c1ccc([N+](=O)[O-])cc1)C(C)C	-24%	.	.	.	.	.
C[C@@H]1CN([C@H](C)CO)S(=O)(=O)c2ccc(Br)cc2O[C@@H]1CN(C)Cc1ccc(-c2ccccc2)cc1	-9%	.	16µM*	.	.	?
CCN1CCc2c(sc(NC(=O)c3ccc(S(=O)(=O)N4CC(C)OC(C)C4)cc3)c2C(N)=O)C1 (stereo not given)	?	3%	-5%	-26%	-10%	-2%
O=C(COc1ccc(Cl)cc1Cl)OCC(=O)N1CCCc2ccccc21	-15%	7%	0%	-12%	?	-9%
COc1cc(-c2ccc(C(F)(F)F)cn2)cc2c1OCCNC2	31%	.	.	.	.	.
CC(=O)CC[N+](C)(C)C	?	.	15µM*	.	.	13µM*
Clc1ccc(OCCOCCN2CCCCC2)c(Br)c1	?	9%	3%	17%	-5%	-4%
Cc1ccc(C(=O)N/C(=C/c2ccc(-c3cccc([N+](=O)[O-])c3)o2)C(=O)NC(C)(C)C)cc1	-1%	?	13µM*	-18%	5%[10 µM]	?
CCC(Sc1nnc(-c2ccc(OC)c(OC)c2)c(-c2ccc(OC)c(OC)c2)n1)C(=O)NC1CCCC1 (stereo not given)	-14%	.	?	.	.	16µM*
